Experimental data reported in PubChem BioAssay AID1851 (National Center for Advancing Translational Sciences (NCATS), 2009).
Where “and” joins values, the source holds several entries; their conditions need not be identical. Identical values can stand only once. Out of some 16,000 compounds screened, about 2,600 (16%) were called active. Inconclusive results (about 20%) are left out. Not all results are given here. A number with no mark means an inactive call. The call rests on the fitted dose curve; in most records, active means well fitted curve in the direction sought with a large enough effect; inconclusive means small, poorly fitted or top-dose-only effect, or effect the other way; inactive means no such curve, though single readings can be large or run the other way.

target: Cytochrome P450 2D6 (Homo sapiens) (UniProt P10635); test: Cytochrome panel assay with activity outcomes; conditions: recombinant CYP, pro-luciferin dealkylation, luminescence, p450-cyp2d6; series mostly up to 57.1 µM
On the % scale 0 is the no-effect control and ±100 the full control effect.

Chain of Cytochrome P450 2D6 (Homo sapiens) (P10635 whole entry, looked up): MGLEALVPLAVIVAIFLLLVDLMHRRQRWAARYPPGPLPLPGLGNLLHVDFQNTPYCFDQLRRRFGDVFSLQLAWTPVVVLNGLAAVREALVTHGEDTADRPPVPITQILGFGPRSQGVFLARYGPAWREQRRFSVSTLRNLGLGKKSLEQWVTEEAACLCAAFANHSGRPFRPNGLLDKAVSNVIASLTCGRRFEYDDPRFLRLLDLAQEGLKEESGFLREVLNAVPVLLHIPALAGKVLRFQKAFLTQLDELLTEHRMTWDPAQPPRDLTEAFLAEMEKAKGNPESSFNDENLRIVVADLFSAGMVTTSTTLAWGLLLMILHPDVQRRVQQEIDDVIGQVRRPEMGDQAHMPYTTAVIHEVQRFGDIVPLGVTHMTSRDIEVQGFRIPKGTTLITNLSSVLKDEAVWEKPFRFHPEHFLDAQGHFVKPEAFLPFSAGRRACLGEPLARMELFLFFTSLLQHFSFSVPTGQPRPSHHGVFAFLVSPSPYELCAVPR

Compound | AC50 | activity, negative = inhibition
CCCS(=O)(=O)N1CCCC(C(=O)NCCCN2CCN(c3ccccc3F)CC2)C1 (stereo unspecified) | 10 µM (active) | –
Nc1nc(NCc2ccccc2)nc(Nc2cccc(F)c2)c1[N+](=O)[O-] | inactive | –
CC(C)Oc1ccc(CSC(=N)N)cc1 | 14.1 µM (active) | –
CC(C)CN1CCCC2(CCN(C(=O)c3cc(C(F)(F)F)cc(C(F)(F)F)c3)CC2)C1 | 10 µM (active) | –
O=C1c2c(O)cc(O)cc2O[C@@H](c2ccc(O)c(O)c2)[C@H]1O | inactive | –
Cc1cccc(OCCCC(=O)Nc2ccc(N3CCCCC3)cc2)c1 | 0.891 µM (active) | –
CC(C)CCNC(=S)NC1CCCC1 | inactive | –
COC(=O)C(NNc1ccccc1)(NC(=O)c1ccccc1F)C(F)(F)F (stereo unspecified) | inactive | –
CC(=O)NC1C(OCCOc2ccc(Cl)cc2Cl)OC(COC(C)=O)C(OC(C)=O)C1OC(C)=O (stereo unspecified) | inactive | –
CCC(=O)NNc1cc(=O)c2c(=O)n(C)c(=O)n(C)c2[nH]1 | inactive | –
COc1cccc(Nc2ncc3nc(-c4cccs4)c(=O)n(Cc4cccs4)c3n2)c1 | inactive | –
O=C1Nc2ccccc2C1=Nc1cccc2ncccc12 | – | -4.91% [at 11.4 µM]
Cc1cccc(CNc2cc(-c3ccoc3)ncn2)c1 | 25.1 µM (active) | –
Cn1c(=O)cc(SCC(=O)NCCN2CCN(c3ccccc3F)CC2)c2cc(Cl)ccc21 | 14.1 µM (active) | –
CCCCNCCOCCOc1ccc(C)cc1[N+](=O)[O-] | 2 µM (active) | –
CCc1ccc(NC(=O)CSc2nc3cc(C(=O)OC)ccc3c(=O)n2Cc2ccco2)cc1 | inactive | –
CN(C(=O)c1c(O)c2ccccc2n(C)c1=O)c1ccccc1 | inactive | –
CNc1cc(NS(=O)(=O)c2ccc(N)cc2)nc(NC)n1 | inactive | –
O=C(O)[C@@H]1[C@@H](C(=O)NCc2ccncc2)[C@@H]2C=C[C@@H]1O2 | – | -9.91% [at 11.4 µM]
COc1ccc(CCC(C)NC2C3CC4CC(C3)CC2C4)cc1 (stereo unspecified) | 3.55 µM (active) | –
Cc1ccc2nc(SCC(=O)c3ccc4c(c3)OCO4)[nH]c2c1 | 4.47 µM (active) | –
COc1ccccc1-n1c(SCC(=O)N2CCCC2)nc2cccnc21 | inactive | –
CN(C)CCNC(=O)C(C(=O)c1ccc(F)cc1)n1ccccc1=O (stereo unspecified) | inactive | –
O=C1C[C@@H](O)[C@@H](O)[C@H]2[C@@H]3C(=O)N(C[C@@H]4CCCO4)C(=O)[C@@H]3CC[C@H]12 | – | 4.56% [at 11.4 µM] and 6.17% [at 11.4 µM]
C(=N\N1CCN(C2c3ccccc3-c3ccccc32)CC1)/c1cccnc1 | 0.631 µM (active) | –
CCc1ccc2c(c1)c(N=NC1=NC(=O)CS1)c(O)n2CC | inactive | –

Compound | AC50 | activity, negative = inhibition
O=c1c(-c2ccc(F)c(F)c2)nc2cncnc2n1C1CC1 | inactive | –
COC(=O)N1CCC2(CC1)CN(C(=O)Nc1cccc(C#N)c1)C2 | inactive | –
CCn1c(=O)cc(SCC(=O)N2CCN(C(=O)c3ccco3)CC2)c2ccccc21 | inactive | –
Cc1c(C)c2c(C)[nH]nc2oc1=O | inactive | –
CNC(=S)Nc1ccc2nc(C)c(C)nc2c1 | inactive | –
O=C(O)CS(=O)c1ccc2c3c(cccc13)C(=O)c1ccccc1-2 (stereo unspecified) | – | 21.8% [at 11.4 µM]
CCC(=O)N1CCN(C(=O)c2ccccc2)CC1 | inactive | –
COCCNc1ccnc(-c2ccccc2C(F)(F)F)n1 | inactive | –
CCCN(CCC)C(=O)[C@@H](CCC(=O)O)NC(=O)c1ccccc1 | inactive | –
CCC[C@@H]1O[C@@H]2C[C@@H]3[C@H]4CCC5=CC(=O)C=C[C@@]5(C)[C@H]4[C@H](O)C[C@@]3(C)[C@@]2(C(=O)CO)O1 | inactive | –
CCOC(=O)N1CCC(NC(=O)CCC(=O)N2CCOc3ccccc32)CC1 | inactive | –
COc1cccc(Cn2c(=O)c(-c3cn(C)c4ccccc34)nc3cncnc32)c1 | inactive | –
Cc1nc(-c2cccnc2)sc1C(=O)Nc1ccc(Cl)cc1 | 15.8 µM (active) | –
CCS(=O)(=O)N1CCC(C(=O)NCc2ccco2)CC1 | inactive | –
Cc1cc(C)c(S(=O)(=O)NNC(=O)C2CCN(Cc3ccccc3)CC2)c(C)c1 | 15.8 µM (active) | –
Brc1ccc2cccnc2c1 | inactive | –
CCC(=O)Nc1nnc(C(C)(C)C)s1 | inactive | –
C=CCn1c(SCC(=O)N2CC(=O)Nc3ccccc32)nc2scc(-c3ccccc3)c2c1=O | inactive | –
N#CCCn1c(=O)c(CCc2ccccc2)nc2cnc(Nc3ccccc3)nc21 | inactive | –
Cc1noc(C)c1-c1cc(Nc2ccccc2)ncn1 | inactive | –
CC(=O)NCCNc1cc(-c2ccccc2C)ncn1 | inactive | –
Cc1cccc2c1OCC/C2=N\NC(=O)COc1ccccc1Cl | inactive | –
Cc1ccc(CSc2nnc(C(F)(F)F)n2Cc2ccc(F)cc2)cc1 | inactive | –
O=C(OC(C(=O)NC1CCCC1)c1ccncc1)C1=Cc2ccccc2OC1 (stereo unspecified) | inactive | –
COC(=O)c1nn(-c2ccccc2)c(-c2ccccc2)c1C(=O)c1ccccc1 | inactive | –
C/C(=N/O)c1ccc2cc(Br)c3ccccc3c2c1 | 0.0251 µM (active) | –

Compound | AC50 | activity, negative = inhibition
COc1ccc([N+](=O)[O-])cc1COc1ccc2c(-c3ccccc3)cc(=O)oc2c1 | inactive | –
O=C(CN(Cc1ccco1)C(=O)c1cccc(Cl)c1)Nc1c(Cl)cc(Cl)cc1Cl | 7.08 µM (active) | –
NC(=O)Cn1c(=O)n(Cc2ccco2)c(=O)c2c3c(sc21)CCCCC3 | inactive | –
CCCc1cc2c(=O)c(-c3ccc4c(c3)OCCO4)coc2cc1OC(=O)c1ccco1 | inactive | –
CN(C)S(=O)(=O)Oc1cccc(C(=O)Nc2ccccc2Cl)c1 | inactive | –
COc1ccccc1OCc1ccc(C(=O)N(C)C)o1 | inactive | –
N#Cc1c(-n2ccnc2)cccc1-n1ccnc1 | 6.31 µM (active) | –
CCOC(=O)C1CCN(C(=O)C2CCN(c3nc4ccc(OC)cc4s3)CC2)CC1 | inactive | –
COc1ncc2nc(-c3ccccc3)c(=O)n(C)c2n1 | inactive | –
Cc1cc2ccccc2n1CCNC(=O)C1CCCC1 | 12.6 µM (active) | –
O=c1[nH]c2cc([N+](=O)[O-])c([N+](=O)[O-])cc2[nH]c1=O | inactive | –
Cc1cnc(CNc2ccnc(-c3ccccc3Cl)n2)cn1 | inactive | –
CCOC(=O)c1cnc(SCCc2ccccc2)nc1N | 2 µM (active) | –
C/C(Cl)=C/CSc1nnc2n(N)c(=O)c3ccccc3n12 | inactive | –
CCN(CC(=O)O)CC(=O)O | – | 9.63% [at 11.4 µM]
COc1nnc(OC)c2ccccc12 | inactive | –
Cc1ccc(S(=O)(=O)NC(=O)c2cccn2C)cc1 | inactive | –
Cc1ccccc1NC(=O)Cn1cnc2c1c(=O)n(C)c(=O)n2C | inactive | –
O=C(Nc1ncc(Cc2cccc(Cl)c2)s1)C1=NCCN1 | inactive | –
O=C(CCn1nc(-c2ccc(Cl)cc2)ccc1=O)N1CCOCC1 | inactive | –
CC1(C)CCCN(C(=O)N2c3ccccc3Sc3ccccc32)C1 | inactive | –
O=C(CNC(=O)c1cccs1)NCC(=O)OCc1ccc(Cl)cc1 | 15.8 µM (active) | –
COc1ccc(C2=NOC(C(=O)NCCN3CCOCC3)C2)cc1 (stereo unspecified) | inactive | –
O=C(NCC1CCCO1)c1ccc2c(=O)n(Cc3ccco3)c(SCC(=O)N3CCCC3)nc2c1 (stereo unspecified) | inactive | –
COc1cc(OC)c(C#N)c(S(=O)(=O)Cc2ccccc2)c1 | inactive | –
COc1ccc(CNc2nc3nc4c(c(=O)n3[nH]2)CCC4)cc1 | inactive | –

Compound | AC50 | activity, negative = inhibition
NC(=O)N[C@H]1NC(=O)NC1=O | inactive | –
CCC(NC(=O)Nc1cc(OC)c(OC)c(OC)c1)(C(F)(F)F)C(F)(F)F | inactive | –
N[C@H](CCC(=O)N[C@H](CSN=O)C(=O)NCC(=O)O)C(=O)O | inactive | –
CN(Cc1cc2ccccc2[nH]c1=O)S(C)(=O)=O | inactive | –
Cn1c(SCC(=O)Nc2ccccc2)nc(O)cc1=O | inactive | –
c1cncc(-c2nnc3n2C2(CCCCC2)Cc2ccccc2-3)c1 | inactive | –
COc1ncc2nc(-c3cc(F)cc(F)c3)c(=O)n(-c3ccccc3)c2n1 | inactive | –
O=C(O)c1cccc2cccc(-c3cccc4cccc(C(=O)O)c34)c12 | – | -12.7% [at 11.4 µM]
Cc1sc(NC(=O)c2ccc(OCC(C)C)cc2)c(C(N)=O)c1-c1ccc(Cl)cc1Cl | inactive | –
CCOC(=O)N1CCC(NC(=O)CS(=O)(=O)Cc2nc(-c3cccc(OC)c3)oc2C)CC1 | inactive | –
C#CCCCC(=O)Nc1ccccc1 | 12.6 µM (active) | –
COc1ccc(C(=O)N2CCC[C@@]3(CCN(C(=O)Nc4ccccc4)C3)C2)cc1 | inactive | –
CS(=O)(=O)N1CCC2(CCN(c3ccccc3)CC2)CC1 | inactive | –
CCN1CCc2nc(NC(=O)CC(c3ccccc3)c3ccccc3)sc2C1 | 0.316 µM (active) | –
O=C(O)/C=C\c1cnc[nH]1 | inactive | –
CCc1ccc(N2CC(C)Cn3c2nc2c3c(=O)n(CCN3CCOCC3)c(=O)n2C)cc1 (stereo unspecified) | inactive | –
COc1cccc(-c2nnc3sc(-c4ccc(C)cc4)nn23)c1 | inactive | –
N=c1n(CCN2CCOCC2)c2ccccc2n1CC(=O)c1ccc(Cl)c(Cl)c1 | 2 µM (active) | –
CCc1cc2c(nc1CC)CCN(CC/C(C)=N/O[C@@H](C)c1cn([C@H](CO)Cc3ccccc3)nn1)C2 | – | 2.14% [at 11.4 µM]
C/C(=C/C(=O)NCc1ccccc1)C(=O)O | inactive | –
Cc1cc(C)n(CC(O)COc2ccccc2)n1 (stereo unspecified) | inactive | –
Cc1ccc(S(=O)(=O)Oc2ccc(C3C4=C(CCCC4=O)OC4=C3C(=O)CCC4)cc2)cc1 | 7.94 µM (active) | –
O=C(c1ccccc1)c1c[nH]c(C(=O)NCCCN2CCOCC2)c1 | inactive | –
